Data from PubChem BioAssay (Tox21).
Several values for one entry are separate records, joined by “and”; a condition that tells them apart may be missing. Equal entries are not always repeated. Records with an inconclusive call do not appear. Activity calls are given as the source filed them. Unless noted, the call rests on the fitted dose curve; in most records, active means well fitted curve in the direction sought with a large enough effect in the repeat runs; inconclusive means weak or mixed curves; inactive means no such curve, though single readings can be large; an effect the other way counts as inactive or inconclusive.

What was measured:
[1] = qHTS assay to identify small molecule agonists of the estrogen receptor alpha (ER-alpha) signaling pathway in the presence of an antagonist - cell viability counter screen (AID 1259386);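 further: cells exposed to compounds for 22 h at 37 °C before the viability read; nearly all actives have a fitted effect of over 30% in size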; further: potency means the concentration at half of the fitted maximal effect
In short: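 The test measures whether compounds kill ER-alpha reporter cells (VM7Luc4E2) under antagonist co-treatment (ICI-182,780, 10.0nM). Fluorescence from CellTiter-Fluor is read after a 22hr exposure.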

[2] = molecular target: Progesterone receptor (Homo sapiens) (UniProt P06401); assay: qHTS assay to identify small molecule agonists of the progesterone receptor (PR) signaling pathway (AID 1346784; calls by dose curve; further: nearly all actives have a fitted effect of over 30% in size)
Chain of Progesterone receptor (Homo sapiens) (P06401 whole entry, looked up): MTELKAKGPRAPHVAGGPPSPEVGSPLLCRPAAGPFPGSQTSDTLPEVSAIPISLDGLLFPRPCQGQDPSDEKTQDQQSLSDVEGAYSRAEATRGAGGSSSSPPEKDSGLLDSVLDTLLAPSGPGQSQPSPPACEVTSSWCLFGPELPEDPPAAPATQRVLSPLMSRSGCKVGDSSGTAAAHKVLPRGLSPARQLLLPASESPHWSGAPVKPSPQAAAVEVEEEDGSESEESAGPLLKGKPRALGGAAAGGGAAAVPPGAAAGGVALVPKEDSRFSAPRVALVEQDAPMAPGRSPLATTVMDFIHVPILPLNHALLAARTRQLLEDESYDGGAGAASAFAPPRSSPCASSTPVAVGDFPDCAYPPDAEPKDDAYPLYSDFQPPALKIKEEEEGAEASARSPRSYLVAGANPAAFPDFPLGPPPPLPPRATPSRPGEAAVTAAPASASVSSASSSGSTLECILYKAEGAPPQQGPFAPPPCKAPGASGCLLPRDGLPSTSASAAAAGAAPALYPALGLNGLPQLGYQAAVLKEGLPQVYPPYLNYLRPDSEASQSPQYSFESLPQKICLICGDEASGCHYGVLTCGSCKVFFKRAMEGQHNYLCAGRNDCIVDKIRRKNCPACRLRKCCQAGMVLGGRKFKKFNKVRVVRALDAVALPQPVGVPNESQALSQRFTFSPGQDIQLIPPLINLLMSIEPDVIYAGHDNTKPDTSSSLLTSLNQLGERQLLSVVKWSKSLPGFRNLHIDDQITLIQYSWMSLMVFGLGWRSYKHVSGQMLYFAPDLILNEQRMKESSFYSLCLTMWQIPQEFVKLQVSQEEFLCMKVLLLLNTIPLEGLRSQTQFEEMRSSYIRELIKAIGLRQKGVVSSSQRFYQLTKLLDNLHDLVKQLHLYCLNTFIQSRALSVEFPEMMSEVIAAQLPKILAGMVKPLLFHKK
In short: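 Using charcoal-stripped serum (2%) to limit endogenous steroids, PR-UAS-bla HEK 293T cells received compounds for 16 hr at 37C after 6 hr plating; beta-lactamase FRET fluorescence was recorded following 2 hr substrate loading at room temperature.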

[3] = qHTS assay to identify small molecule antagonists of the TGF-beta/Smad signaling pathway - cell viability counter screen (AID 1346824); further: nearly all actives have a fitted effect of over 50% in size; further: potency means the concentration at half of the fitted maximal effect
In short: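 SBE-bla HEK 293T cells, incubated overnight, then compound plus 0.25 ng/mL TGF-beta1 (stock added) for 5 hr at 37 C. Viability was read in the same wells by CellTiter-Glo luminescence after 30 min at room temperature.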

[4] = qHTS assay to identify small molecule agonists of the TGF-beta/Smad signaling pathway - cell viability counter screen (AID 1346829); further: top concentration of the series differs between compounds; nearly all actives have a fitted effect of over 45% in size
In short: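 Cytotoxicity counter screen: CellTiter-Glo luminescence (30 min, room temperature) measured in the SBE-bla HEK 293T reporter wells after 5 hr compound treatment at 37 C and the 2 hr substrate step.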

[5] = qHTS assay to identify small molecule agonists of the TGF-beta/Smad signaling pathway (AID 1346859; active means well fitted activation curve with a large enough effect in the signal ratio in the repeat runs, not every such curve was filed as active; the % refers to the signal ratio; further: series mostly up to about 77 µM)
In short: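 Stable Smad binding element-beta-lactamase HEK 293T cells; 5 hr compound exposure at 37 C under 5% CO2; 2 hr room-temperature substrate step; fluorescence excited at 405 nm, collected at 460 nm and 530 nm.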

[6] = molecular target: Thyrotropin-releasing hormone receptor (Homo sapiens) (UniProt P34981); assay: qHTS assay to identify small molecule antagonists of the thyrotropin-releasing hormone receptor (TRHR) signaling pathway (AID 1346877; active means well fitted inhibition curve with a large enough effect in the repeat runs, not every such curve was filed as active; further: potency means the concentration at half of the fitted maximal effect)
Chain of Thyrotropin-releasing hormone receptor (Homo sapiens) (P34981 whole entry, looked up): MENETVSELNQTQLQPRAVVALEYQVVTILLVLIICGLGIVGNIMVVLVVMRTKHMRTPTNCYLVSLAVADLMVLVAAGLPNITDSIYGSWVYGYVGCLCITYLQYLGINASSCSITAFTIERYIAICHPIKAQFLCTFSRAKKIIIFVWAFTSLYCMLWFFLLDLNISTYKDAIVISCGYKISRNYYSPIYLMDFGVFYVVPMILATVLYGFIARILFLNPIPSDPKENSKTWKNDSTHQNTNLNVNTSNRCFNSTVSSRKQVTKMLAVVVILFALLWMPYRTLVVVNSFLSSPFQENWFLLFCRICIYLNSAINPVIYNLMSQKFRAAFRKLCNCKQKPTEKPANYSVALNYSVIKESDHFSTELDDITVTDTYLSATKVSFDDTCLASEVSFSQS
In short: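 Overnight-plated (18 h, 37 °C) HEK293 cells expressing TRHR were dye-loaded 2 h, treated with compound, then stimulated with TRH at 1 nM final. Fluorescence intensity was captured every second for 3 min.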

[7] = molecular target: Thyrotropin-releasing hormone receptor (Homo sapiens) (UniProt P34981); assay: qHTS assay to identify small molecule agonists of the thyrotropin-releasing hormone receptor (TRHR) signaling pathway (AID 1346891; calls by dose curve; further: potency means the concentration at half of the fitted maximal effect;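 on activation: HEK293 cells expressing TRHR with calcium dye readout; series mostly up to about 58 µM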)
In short: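 In 1536-format, 1500 TRHR-Hek293 cells per well grew 18 h, took up calcium dye for 2 h at 37 °C, received compound, and were read kinetically; 15-point titrations, triplicates.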

[8] = qHTS assay to identify small molecule antagonists of the progesterone receptor (PR) signaling pathway - cell viability counter screen (AID 1346798); further: series mostly up to about 92 µM; nearly all actives have a fitted effect of over 50% in size
In short: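 ATP content as viability readout: CellTiter-Glo luminescence, 30 min room temperature, in PR-UAS-bla HEK293T cells after 16 hr compound/R5020 treatment at 37C and 5% CO2.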

[9] = qHTS assay to identify small molecule agonists of the progesterone receptor (PR) signaling pathway - cell viability counter screen (AID 1346799; calls by dose curve; further: nearly all actives have a fitted effect of over 45% in size; further: potency means the concentration at half of the fitted maximal effect)
In short: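 Cytotoxicity in PR-bla HEK293T cells: 16 h compound, 37C; CellTiter-Glo added post-FRET read; luminescence after 30 min RT.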

[10] = molecular target: Progesterone receptor (Homo sapiens) (UniProt P06401); assay: qHTS assay to identify small molecule antagonists of the progesterone receptor (PR) signaling pathway (AID 1346795; active means well fitted inhibition curve with a large enough effect in the signal ratio in the repeat runs, not every such curve was filed as active; the % refers to the signal ratio; further: potency means the concentration at half of the fitted maximal effect)
In short: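 Inhibition of R5020-induced (1 nM final) beta-lactamase reporter signal in PR-UAS-bla HEK293T cells was scored by FRET fluorescence after overnight (16 hr) compound treatment.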

Measured: Potency

O=C(N[C@H]1N=C(c2ccccc2F)c2cccc3c2N(CC3)C1=O)c1cc2ccccc2[nH]1
not listed: [8] | [9] | [10]
inactive: all other assays above

CN1C(=O)[C@@H](NC(=O)c2cc3ccccc3[nH]2)N=C(c2ccccc2)c2ccccc21
not listed: [4] | [10]
inactive: all other assays above

CNC(=O)O/N=C(\C)C(C)S(C)(=O)=O (centres undefined)
inactive: [1] | [2] | [3] | [4] | [5]

CCc1cccc(C)c1N(C(=O)CCl)[C@@H](C)COC
not listed: [9] | [10]
inactive: all other assays above

S=C=NCCc1ccccc1
inactive: [1] | [2] | [3] | [4] | [5]

CCNc1nc(NC(C)C(C)C)nc(SC)n1 (centres undefined)
inactive: [1] | [2] | [8] | [3] | [4] | [5]

[Cl-].[Cl-].[Sn+2]
inactive: [1] | [10] | [8] | [3] | [5]

C=C(C)C(=O)[O][Sn]([CH2]CCC)([CH2]CCC)[CH2]CCC
active: [1] 8.63 µM | [10] 1.09 µM | [9] 2170 nM | [3] 1380 nM | [6] 2690 nM | [7] 11000 nM

c1ccc(N=NNc2ccccc2)cc1
active: [1] 28.3 µM and 27.3 µM | [10] 56.4 µM and 48.6 µM
not listed: [2]
inactive: all other assays above
